JMJD2C inh = human JMJD2C demethylase inhibition; Q9H3R0; GST-JMJD2C(1-420) H3K9me3 demethylation, DELFIA europium; inhibition, % at 2.35 µM; 0.069% of 330,000 active; AID 2099;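 active = more than half of a compound's replicate wells show inhibition beyond 50%, single wells judged on their own value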;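 note: signal counts dimethyl H3K9 product captured on neutravidin plate; 0% = median of DMSO wells and 100% = 0.3 times that DMSO median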
PG9 binder = PG9 antibody binding by small molecule; TR-FRET gp120-PG9 antibody binding; inhibition, % at 6.7 µM; 0.43% of 360,000 active; in the data active = inhibition above about 8.5%
NR1D1 modulator = modulators of human Rev-erb alpha DNA binding | P20393 | Rev-erbα–FITC-DNA binding, fluorescence polarization, 90 min | activity, % at 10 µM | 0.79% of 370,000 active;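 active = activity above about 14%, limit read from the data; passing the limit was not always enough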;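 note: 0% = DMSO wells with 35 nM protein and 100% = DMSO wells with 750 nM protein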
Target sequence (P20393 whole entry, looked up): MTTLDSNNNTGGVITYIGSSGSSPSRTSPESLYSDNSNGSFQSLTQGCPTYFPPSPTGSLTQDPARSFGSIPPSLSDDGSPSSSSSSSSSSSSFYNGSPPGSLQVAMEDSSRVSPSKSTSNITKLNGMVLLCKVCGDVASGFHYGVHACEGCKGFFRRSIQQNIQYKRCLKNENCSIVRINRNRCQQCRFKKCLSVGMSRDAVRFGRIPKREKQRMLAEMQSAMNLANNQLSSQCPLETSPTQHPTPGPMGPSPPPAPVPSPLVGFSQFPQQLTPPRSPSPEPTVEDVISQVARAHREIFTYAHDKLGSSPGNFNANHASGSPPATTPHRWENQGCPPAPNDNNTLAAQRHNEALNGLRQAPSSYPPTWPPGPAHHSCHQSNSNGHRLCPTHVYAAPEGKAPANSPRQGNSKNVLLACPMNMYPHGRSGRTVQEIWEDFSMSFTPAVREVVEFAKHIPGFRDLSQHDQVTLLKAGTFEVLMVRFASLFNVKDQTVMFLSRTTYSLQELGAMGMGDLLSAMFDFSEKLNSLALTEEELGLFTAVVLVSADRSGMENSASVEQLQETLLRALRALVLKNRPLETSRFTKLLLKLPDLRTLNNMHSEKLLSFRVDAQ
proKLK7 act = activators of human kallikrein-7 zymogen; purified proKLK7, EDANS-DABCYL substrate fluorescence; 100% is mature enzyme control, 0% vehicle; activation, % at 7 µM; 0.9% of 370,000 active; AID 652039;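 active = activation above the mean of all tested compounds plus 3 SD, computed per campaign excluding outliers beyond control limits, cut at about 13% in these data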
PP5 inh = inhibitors of human protein phosphatase 5 (PP5). P53041. 0.18% of 320,000 active. purified PP5c, OMFP substrate fluorescence. inhibition, % at 6.7 µM;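 active = inhibition above the campaign's mean inhibition across all tested compounds plus 3 SD, cut at about 9.5% in these data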;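 note: 0% = DMSO only and 100% = 100 µM cantharidin control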
PP1 inh = blocks human PP1-alpha phosphatase, a PP5 counter-screen; AID 2235; purified PP1alpha, OMFP fluorescence; 0.9% of 320,000 active; inhibition, % at 6.7 µM;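 active = inhibition above the mean inhibition of all tested compounds plus 3 SD, computed separately for each screening campaign, cut at about 15% in these data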
NR1D1 mod conf = confirmation of modulators of human Rev-erb alpha DNA binding. AID 1259319. shares compounds with NR1D1 modulator. Rev-erb alpha FITC-DNA binding, fluorescence polarization, 90 min. 61% of 3,000 active. activation, % at 25 µM;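 active = activation at or above a set limit, or at least 3 SD above the negative control mean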;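 note: 0% = 35 nM protein with DMSO and 100% = 750 nM protein high control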
RORg DNA counter = RORgamma DNA-binding activity, dose-response counter-screen. shares compounds with NR1D1 modulator. purified RORgamma protein-FITC-DNA binding, fluorescence polarization. IC50, µM. 8% of 910 active. AID 1259320;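 active = Compounds whose fitted half-maximal concentration for disrupting protein-DNA binding is below 10 micromolar; the record names Rev-erb in its text, so the target is in doubt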
Numbers without * were called inactive; i = inactive; x = not tested or not shown. This is a sample that favours compounds with a hit; in the whole collection about 2.8% have one here.

SMILES	JMJD2C inh	PG9 binder	NR1D1 modulator	proKLK7 act	PP5 inh	PP1 inh	NR1D1 mod conf	others
COc1ccccc1NC(=O)c1oc2ccccc2c1NC(=O)c1ccco1	-4	6	27*	0	2	-4	13
COc1cc(/C=C/C(=O)OCC(=O)c2ccc(S(=O)(=O)N3CCCCC3)cc2)cc(OC)c1OC	x	-1	18*	0	x	x	5
COC(=O)c1c(NC(=O)C2Cc3ccccc3C(=O)O2)sc2c1CCCC2 (centres undefined)	6	0	50*	0	6	-5	22*
Oc1c(C2=NCCNC(C(F)(F)F)=C2)ccc2ccccc12	1	-5	18*	1	x	x	7
Cc1nn(-c2ccc(F)cc2)c2c1cc(C#N)c1nc3ccccc3n12	4	-2	60*	0	0	-2	39*
COc1ccc(C=Cc2ccc3ccccc3n2)c(OC)c1	x	-3	20*	-3	x	x	9
COc1ccc(C[C@H]2CN3C(=NC[C@@H]3Cc3ccc(O)cc3)N2CCNC(=O)c2ccc(C)c(Br)c2)cc1	-5	0	-1	1	4	13	x
C[C@H]1CN(Cc2ccccc2)C(=O)[C@@H]1CC(=O)NCc1ccccc1	-12	0	4	-1	-1	-1	x
CCCCCCCCn1ccc(=N)cc1	12	0	0	0	0	-2	x
Cc1nc(N2CCN(c3ccccn3)CC2)c2c(C)c(C(=O)Nc3ccc(F)cc3Cl)sc2n1	-3	0	34*	-1	0	4	20*
CCOC(=O)c1oc2ccccc2c1NC(=O)COc1cccc(OC)c1	5	-1	23*	0	3	3	4
CC(C)Cn1c(N)c(C(=O)CSc2ncnc3sc4c(c23)CCCC4)c(=O)n(C)c1=O	6	1	65*	0	-1	1	14
Cc1cc(C)c2c(n1)sc1c(-c3ccccc3)c(C#N)c(N)nc12	-19	3	23*	-2	4	0	4
CC1CN(C(=O)N2c3ccccc3Sc3ccccc32)C(C)CC1=O (centres undefined)	-10	3	44*	0	2	2	60*
N[C@@H]1[C@@H](O)[C@H](O)[C@@H](CO)O[C@H]1O	x	x	4	x	x	x	x
CCOC(=O)c1c(C)nc2sc3c(=O)n(-c4ccc(C(C)=O)cc4)nnc3c2c1-c1ccc(OC)cc1	-4	1	-5	0	5	1	x
Fc1cnc(N2CCc3ccccc32)nc1N1CCc2ccccc21	1	0	57*	-1	3	-3	137*	RORg DNA counter=>40
CCc1nnc(NS(=O)(=O)c2ccc(NC(=S)NC(=O)/C=C/c3ccccc3)cc2)s1	6	0	-4	0	4	10	x
O=C(CCn1nnc(-c2cccs2)n1)N1CCCCC1	x	x	0	0	x	x	x
Cc1occc1-c1nnc(SCC(=O)c2cc3ccccc3oc2=O)o1	32	-12	4	-3	-2	1	x
Cc1ccc(O)c(C(=O)c2cc(C#N)c(=O)n(-c3c(C)n(C)n(-c4ccccc4)c3=O)c2)c1	-2	-2	0	2	0	-1	x
CCc1ccc(NC(=O)c2sc3nc(C)nc(N4CCN(c5ccccn5)CC4)c3c2C)cc1	-1	0	28*	0	4	15	21*
CC(Oc1ccccc1)C(=O)Nc1nc(-c2ccccn2)cs1 (centres undefined)	x	-1	-3	-1	x	x	x
COc1ccc(-c2cc(C(F)F)n3ncc(C(=O)NCC4CCCO4)c3n2)cc1 (centres undefined)	16	3	36*	-29	1	-2	15
O=[N+]([O-])c1ccc(Oc2cccc(F)c2)c2ccncc12	0	-1	14*	0	4	-2	9
SMILES	JMJD2C inh	PG9 binder	NR1D1 modulator	proKLK7 act	PP5 inh	PP1 inh	NR1D1 mod conf	others
COc1ccc(-n2c(COc3ccc(C)cc3)nnc2SCC(=O)c2ccc(-c3ccccc3)cc2)cc1	x	x	45*	0	x	x	28*
O=C(COc1ccccc1)Nc1nc2cc3c(cc2s1)OCCO3	-27	2	76*	3	1	1	50*	RORg DNA counter=>40
Cc1cc(C(F)(F)F)c(C#N)c(SCC(=O)Nc2nc3ccccc3s2)n1	1	-1	7	-21	-1	-1	x
CCOC(=O)c1c(NC(=O)C2CCCN(S(=O)(=O)c3ccccc3)C2)sc2c1CCCC2 (centres undefined)	3	3	24*	0	-1	0	103*	RORg DNA counter=>40
CNc1ccc2c3c(cccc13)C(=O)N(C)C2=O	3	-15	382*	5	-26	-42	339*	RORg DNA counter=>40
COc1ccc(C(=O)CSc2nnc3ccc(-c4ccccn4)nn23)cc1	16	0	52*	0	2	-8	19*
CN(C(=O)COC(=O)c1cc(-c2ccc(Cl)s2)nc2ccccc12)C1CCS(=O)(=O)C1 (centres undefined)	3	-1	51*	-20	3	2	13
COc1ccc2c(c1)CN1C(=O)N(C3CCCC3)S(=O)(=O)CC21 (centres undefined)	x	x	-4	0	x	x	x
Cc1ccccc1C1C(C#N)=C2NC(=O)c3c(sc4c3CCCCC4)N2C2=C1C(=O)CC(C)(C)C2 (centres undefined)	-3	x	x	x	1	2	x
Cc1nn(-c2ccccc2)c2sc(C(=O)NCC3CCCO3)cc12 (centres undefined)	x	x	-3	1	x	x	x
O=C(CSc1ncnc2c1oc1ccccc12)Nc1ccccc1F	-5	1	606*	0	-3	0	616*	RORg DNA counter=>40
Cc1nc(SCc2nc3ccccc3[nH]2)c2oc3cc(Br)ccc3c2n1	-7	1	46*	-1	x	x	53*	RORg DNA counter=>40
N#Cc1ccc(-c2ccccc2)nc1SCC(=O)c1cccc(Cl)c1	-2	0	38*	1	4	13	18*
COCCn1c(=N)c(C(=O)NCCc2ccccc2)cc2c(=O)n3cccc(C)c3nc21	-10	1	3	0	0	2	x
Cc1cc2oc3ccc(NCCCN4CCOCC4)cc3c(=O)c2cc1C	3	0	-3	0	3	1	x
C[C@H]1O[C@@H](n2c3ccc(Cl)cc3c3ccc4c5cc(Cl)ccc5[nH]c4c32)[C@H](O)[C@H](O)[C@H]1O	x	x	-2	2	x	x	x
COc1ccc(C2Nc3ccccc3C(=O)N2Cc2ccccc2)cc1OC (centres undefined)	-11	-1	1	-1	3	-2	x
O=S1(=O)c2ccccc2-c2c(nnn2CC2CCCCC2)CN1C1CC1	x	x	-5	0	x	x	x
CCOc1ccccc1-c1nc(-c2ccc(NC(=O)Cc3ccc(OC)cc3)cc2)no1	11	-1	43*	-1	-1	15	70*	RORg DNA counter=>40

From PubChem
